Laboratory results published in PubChem BioAssay (Tox21).
Results filed as inconclusive are left out. The source made the active and inactive calls. Calls come from the whole dose curve; as a rule, active = well fitted cell-killing curve with a large enough effect in the repeat runs; inconclusive = weak or mixed curves, or effect the other way; inactive = flat fitted curve, though single readings scatter.

Experiment: qHTS RealTime-Glo MT Cell Viability Assay in HepG2 cells - 40 hour (AID 1224870); note: nearly all actives have a fitted effect of over 50% in size
Conditions: RealTime-Glo luminescence; series mostly up to 76.8 µM; activity change, negative = cytotoxic: at the top concentration
Excerpt: National Center for Advancing Translational Sciences [NCATS]
NIH Chemical Genomics Center [NCGC]
U.S. Environmental Protection Agency [EPA]
National Institutes of Environmental Health Sciences [NIEHS]
National Toxicology Program [NTP]
U.S. Food and Drug Administration [FDA]
Measure of cell viability is critical in the cell-base assay. Analysis of cell viability is necessary for the characterization of cell responses to cytotoxic drugs and environmental stress. A RealTime-Glo MT Cell Viability Assay to monitor cell viability in real time of continues cell culture during 40 hours of compound treatment was used to screen Tox21 10K library compounds in HepG2 cells. The RealTime-Glo MT Cell Viability Assay is a nonlytic, homogeneous, bioluminescent method to measure cell viability in real time using a simple, plate-based method. The assay involves adding NanoLuc luciferase and a cell-permeant prosubstrate to cells in culture. Viable cells reduce the proprietary prosubstrate to generate a substrate for NanoLuc luciferase. This substrate diffuses from cells into the surrounding culture medium, where it is rapidly used by the NanoLuc Enzyme to produce a luminescent signal. The signal correlates with the number of viable cells, making the assay well suited for cytotoxicity studies.
Tox21 Assay Protocol Summary:
The mixture of HepG2 cell suspension and reagents were dispensed at 600cells/6 ul/well in 1536-well tissue culture treated black solid bottom plates using a Multidrop dispenser. After the assay plates were incubated at a 37 C/5% CO2 incubator for 5 hours, 23 nL of compounds dissolved in DMSO, positive and negative controls was transferred to the assay plate by a pintool work station. The plates were incubated at 37 C for 40 hours. The luminescence intensity were measured at 0h, 8h, 16h, 24h, 32h and 40h time points using ViewLux plate reader during compound treatment.
% is set by controls: 0 for no effect and ±100 for the full control effect; potency is the fitted concentration of half-maximal effect.

| Structure (SMILES) | activity change, negative = cytotoxic | Potency |
| --- | --- | --- |
| O=C(c1ccccc1)c1cc(Cl)ccc1O | -2.76% (inactive) | – |
| CC(CN(C)C)CN1c2ccccc2CCc2ccccc21 (stereo not given) | -9.43% [at 35.3 µM] (inactive) | – |
| O=C(O)CC(=O)O | -2.93% (inactive) | – |
| CC1CCCNC1 (stereo not given) | 1.52% (inactive) | – |
| COc1ccc(C#N)cc1 | -2.67% (inactive) | – |
| CCCCCCCOC(=O)c1ccccc1C(=O)OCCCCCCC | -4.34% (inactive) | – |
| CCCCOCC | -1.6% (inactive) | – |
| COc1ccccc1OCCNCC(O)COc1cccc2[nH]c3ccccc3c12 (stereo not given) | – | 23.9 µM (active) |
| CCN(CC)CCCN(c1ccccc1)C1Cc2ccccc2C1 | -19.9% [at 35.3 µM] (inactive) | – |
| CN(C)CCCN1c2ccccc2CCc2ccccc21 | – | inactive |
| CCCCC(CC)COC(=O)c1ccc(O)cc1 (stereo not given) | – | inactive |
| CCc1c(Br)c(Br)c(Br)c(Br)c1Br | -3.24% (inactive) | – |
| C/C=C/C(=O)Oc1c(CCCCCC(C)C)cc([N+](=O)[O-])cc1[N+](=O)[O-] | – | 43.6 µM (active) |
| OCCC(O)CO (stereo not given) | -12% (inactive) | – |
| COC(=O)[C@]1(C)CCC[C@@]2(C)[C@H]1CC=C1C=C(C(C)C)CC[C@@H]12 | -14% (inactive) | – |
| O[C@@H](c1cc(C(F)(F)F)nc2c(C(F)(F)F)cccc12)[C@H]1CCCCN1 | – | 13.4 µM (active) |
| c1ccc2c(c1)CCC2 | -2.94% (inactive) | – |
| NC(=O)c1ccccc1N | -0.886% (inactive) | – |
| [O]=[Zr] | -2.41% (inactive) | – |
| CCOC(=O)CC(C)O (stereo not given) | -0.809% (inactive) | – |

| Structure (SMILES) | activity change, negative = cytotoxic | Potency |
| --- | --- | --- |
| COc1ccc(-n2nc(CCC(=O)N(C)O)cc2-c2ccc(Cl)cc2)cc1 | -16.5% [at 35.3 µM] (inactive) | – |
| CCOC(OCC)C(=O)c1ccccc1 | -1.27% (inactive) | – |
| O=C(O)c1cccc(Cl)n1 | -1.63% (inactive) | – |
| CCc1cccc(C)c1 | 20.6% (inactive) | – |
| CO[Si](CCC1CCC2OC2C1)(OC)OC (stereo not given) | -0.713% (inactive) | – |
| OCCCS | -11.1% (inactive) | – |
| O=C(O)CCCCCCC(=O)O | -0.789% (inactive) | – |
| C[C@H]1O[C@@H](O[C@H]2[C@@H](O)C[C@H](O[C@H]3[C@@H](O)C[C@H](O[C@H]4CC[C@@]5(C)[C@H](CC[C@@H]6[C@@H]5C[C@@H](O)[C@]5(C)[C@@H](C7=CC(=O)OC7)CC[C@]65O)C4)O[C@@H]3C)O[C@@H]2C)C[C@H](O)[C@@H]1O | – | inactive |
| CCN1CCN(c2cc(-c3ccc(F)cc3)c3c(n2)CCCCCC3)CC1 | -8.41% [at 15.8 µM] (inactive) | – |
| CC1=C(/C=C/C(C)=C/C=C/C(C)=C/C(=O)Nc2ccc(O)cc2)C(C)(C)CCC1 | -21.8% (inactive) | – |
| CCCN(CCc1cccs1)[C@H]1CCc2c(O)cccc2C1 | -7.04% [at 35.3 µM] (inactive) | – |
| O=C(O)Cc1ccc(OCCNC[C@H](O)c2ccccc2)cc1 | 0.346% [at 35.3 µM] (inactive) | – |
| CC(C)c1ccccc1N | -1.44% (inactive) | – |
| CSc1ccc2c(c1)N(CCC1CCCCN1C)c1ccccc1S2 (stereo not given) | – | 30.8 µM (active) |
| CCc1cccc(CC)c1N(COC)C(=O)CS(=O)(=O)O | -1.46% (inactive) | – |
| CNCC[C@H](Oc1cccc2ccccc12)c1cccs1 | – | 23.9 µM (active) |
| COc1cccc(OC)c1O | 0.406% (inactive) | – |
| O=S(=O)(O)c1cc(S(=O)(=O)O)c2ccc3c(S(=O)(=O)O)cc(S(=O)(=O)O)c4ccc1c2c43 | 8.14% [at 15.8 µM] (inactive) | – |
| SCCCCCCCCS | 0.102% (inactive) | – |
| CC(C)N=C(N)/N=C(\N)Nc1ccc(Cl)cc1 | -5.69% [at 35.3 µM] (inactive) | – |
